Assay outcomes deposited in PubChem BioAssay by SRMLSC.
DPM-DC inhibit = S. pneumoniae DPM-DC inhibition. purified DPM-DC, PK/LDH coupled NADH fluorescence. calls only at 10 µM. 65,000 tested, 0.49% active. AID 556;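 active means the 320 compounds with the highest percent inhibition in the single-dose primary screen, excluding strongly autofluorescent ones, cut at about 32% in these data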;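 further: kinetic rate of NADH fluorescence loss reporting ADP formed by the decarboxylase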
MK inhibit = inhibitors of Streptococcus pneumoniae mevalonate kinase | AID 555 | inhibition, % at 10 µM | 65,000 tested, 0.48% active | purified MK, PK/LDH-coupled NADH absorbance 340 nm;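 active means ranked among the strongest by inhibition in the single 10 µM screen, a fixed top-ranked set picked for dose follow-up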
PMK inhibit = inhibitors of Streptococcus pneumoniae phosphomevalonate kinase. purified PMK, PK/LDH-coupled NADH absorbance 340 nm. inhibition, % at 10 µM. 65,000 tested, 0.49% active;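 active means top-ranked compounds by inhibition in the single 10 µM screen, taking a fixed number of the strongest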;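 further: 0% = full reaction with DMSO carrier and 100% = background rate without enzyme reaction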
NADH coupling = blocks coupling enzymes of NAD/NADH assays; coupled PK/LDH NADH assays, four targets; IC50, µM (top dose mostly 10 µM), inactives show at the highest dose inhibition; 65,000 tested, 0.02% active;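 active means single-dose screening hits from any of four coupled enzyme assays that gave an IC50 when retested across doses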;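 further: the DPM-DC format reads NADH fluorescence rather than 340 nm absorbance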
Autofluor 339 = intrinsic fluorescence of library compounds, ex339/em460 – biochemical, MLSMR library, data from DPM-DC assay, artefact control, profiling panel | compound autofluorescence, ex339/em460 nm, NADH buffer; active compounds read high; 1 = no-compound wells, NADH background | fluorescence fold increase at 10 µM | 65,000 tested, 5.5% active | AID 709;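 active means at 10 µM, mean starting fluorescence two-fold or more over control wells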;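 further: signal is the first read of a kinetic run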
Abs 340nm = compounds absorbing at 340 nm. fold change at 10 µM. 65,000 tested, under 10 active. compound absorbance at 340 nm, fold over control;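 active means at 10 µM dose, initial 340 nm absorbance at least 2 fold that of control wells; inactive means change under 2 fold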;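 further: initial absorbance extrapolated from kinetic A340 decline of NADH oxidation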
An asterisk follows results filed as active; i = inactive; · = no result shown; + = active, no number. The list is not random: actives were taken first. Their share in the collection is about 6.5%.

SMILES	DPM-DC inhibit	MK inhibit	PMK inhibit	NADH coupling	Autofluor 339	Abs 340nm
COc1cc2cc(CN(Cc3nnnn3Cc3ccccc3)CC3CCCO3)c(=O)[nH]c2cc1OC (stereo unspecified)	i	13	15	18%	3.3*	1.1
O=C(Nc1nc2n(n1)C(c1ccccc1)C=C(c1ccccc1)N2)c1ccco1 (stereo unspecified)	i	12	19	15%	2.6*	1.1
CCCCN(C)C(=O)CCC(=O)Nc1ccc2nc(N3CCOCC3)cc(C)c2c1	·	7	12	10%	4.8*	1.1
CCOc1ccc(S(=O)(=O)NCc2ccco2)c2ccccc12	i	2	0	1%	1.1	1
Cc1ccc(-c2cn3c(=S)[nH]nc3s2)cc1	i	99*	16	46%	1	1.1
COc1ccc(C(=O)Nc2nccs2)cc1OC	i	3	10	4%	1.1	1.1
CC(=O)NCCc1cc2ccc(C)c(C)c2[nH]c1=O	i	0	4	2%	1.3	1.1
CCOC(=O)CC(=O)CSc1ccc2nnc(-c3ccc(C)cc3)n2n1	+	8	11	18%	0.89	1
CCCCSc1c(C)c2cc3c(cc2[nH]c1=O)OCO3	i	11	11	14%	1.7	1.1
CCN1CCN(CCCNC(=O)C2c3ccccc3C(=O)N(C)C2c2ccc(OC)cc2)CC1 (stereo unspecified)	i	3	0	2%	1	1
CC(C)CCn1cnc2c(c1=O)c1nc3ccccc3nc1n2Cc1ccc2c(c1)OCO2	·	2	2	2%	3.6*	1.1
COCCNC(=O)c1cc2c(-c3ccc(Cl)cc3)nn(C)c2s1	·	0	7	4%	2.2*	1.1
CN(C)c1ccc(-c2nc3ccccc3n2C)cc1	·	0	25*	13%	3.6*	1.1
Cc1ccc(-c2c(C#N)c(N)nc3c2CCCCC3)o1	i	5	5	8%	2*	1.1
CCn1cc(C(=O)OCC(=O)NCc2ccc3c(c2)OCO3)c(=O)c2ccc(C)nc21	i	2	1	1%	1	1
CCOC(=O)CCc1c(C)nc2cc(-c3ccccc3OC)[nH]n2c1=O	i	2	4	8%	1.5	1.1
O=C(CN1C(=O)COc2ccccc21)N(CCCN1CCOCC1)CC1CC=CCC1 (stereo unspecified)	i	6	9	5%	1.1	1
Cn1c(=O)cc(OCC(=O)Nc2ccccn2)c2ccccc21	i	7	9	5%	1.1	1
CCc1nc(-c2cc3ccc(C)cc3[nH]c2=O)no1	·	7	13	10%	4.5*	1.1
CC1OC(Nc2cccc3ccccc23)C(O)C(O)C1O (stereo unspecified)	·	13	2	8%	2.1*	1
CCN(CC)CCNC(=O)c1cc2c(=O)n(C)c3ccccc3c2n1C	i	3	0	4%	1.7	1.1
COc1ccc(S(=O)(=O)N2CCCN(S(=O)(=O)c3ccc(OC)cc3C)CC2)c(C)c1	i	6	0	2%	1	1
C=CCN1C(=O)C(O)=C(C(C)=O)C1c1ccccc1F (stereo unspecified)	i	8	0	3%	1.1	1.1
O=C(c1ccc(CNc2c(N3CCCC3)c(=O)c2=O)cc1)N1CCc2ccccc2C1	i	6	2	3%	1	1
CC1(C)CC(=O)C2=C(C1)N(c1cccc(O)c1)C1=C(C2)C(=O)CC(C)(C)C1	·	10	13	12%	3.6*	1
SMILES	DPM-DC inhibit	MK inhibit	PMK inhibit	NADH coupling	Autofluor 339	Abs 340nm
COc1ccc(N(C(=O)Nc2ccc(Cl)cc2)C2=NCCC2)cc1	i	16	22	13%	1.1	1
Cc1ccc(-c2cc(-c3ccc4c(c3)OCO4)c(C#N)c(N)n2)o1	·	13	16	15%	3.8*	1
COc1ccc(-c2nc(C#N)c(N3CCCCCC3)o2)cc1	·	2	0	1%	2.3*	1.1
COc1ccccc1OCC(=O)Nc1cccc(C(=O)N2CCOCC2)c1	i	6	4	3%	1.1	1.1
CCN(CC)CCN1C(=O)C(=O)/C(=C(/O)c2ccc(C)cc2)C1c1cccnc1 (stereo unspecified)	i	6	6	6%	1.1	1
COc1ccc(NC(=O)c2cc(-c3ccccc3OC)on2)cc1	i	48*	11	20%	1.1	1
